# According to PubChem BioAssay (Tox21):
# Inconclusive results are not listed. Values without a mark were called inactive. Activity calls are given as the source filed them. The call rests on the fitted dose curve; in most records, active means well fitted cell-killing curve with a large enough effect in the repeat runs; inconclusive means weak or mixed curves, or effect the other way; inactive means flat fitted curve, though single readings scatter.
# Assay: qHTS assay to identify small molecule antagonists of the retinoid acid receptor (RAR) signaling pathway - cell viability counter screen (AID 1159551); further: nearly all actives have a fitted effect of over 35% in size
# Conditions: C3RL4 cells viability, ATP luminescence (CellTiter-Glo), 6 h; series mostly up to 92.4 µM
# In short: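 Viability of C3RL4 cells is quantified from ATP by luminescence after 6 h treatment at 37 C with compounds and 1 uM retinol.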
# On the % scale 0 is the no-effect control and ±100 the full control effect.
SMILES,"activity change, negative = cytotoxicity",outcome
CC(C)C[C@@H](N)C(=O)O,3.59% [at 19 µM],–
CCCCc1nc(Cl)c(CO)n1Cc1ccc(-c2ccccc2-c2nn[nH]n2)cc1,–,inactive
C=COCC1CCC(COC=C)CC1 (centres undefined),–,inactive
Cc1nc2ccc(CN(C)c3ccc(C(=O)N[C@@H](CCC(=O)O)C(=O)O)s3)cc2c(=O)[nH]1,–,inactive
C=CC(C)(CCC=C(C)C)OC(=O)CC (centres undefined),–,inactive
CC(CO)(CO)[N+](=O)[O-],–,inactive
Cc1onc(-c2c(Cl)cccc2Cl)c1C(=O)Cl,–,inactive
CC1=CC(=O)[C@H]2C[C@@H]1C2(C)C,–,inactive
C[C@@H]1CCC[C@H](C)N1,–,inactive
CN1CCC(=C2c3ccccc3CCc3cccnc32)CC1,–,inactive
CCCO[Si](OCCC)(OCCC)OCCC,–,inactive
Cc1cccc(C)c1NC(=O)CC12CCCN1CCC2,–,inactive
CC(=O)C1CCCCC1=O (centres undefined),–,inactive
CC(C)(C)C(=O)c1ccccc1,–,inactive
NC(=O)N1c2ccccc2CC(=O)c2ccccc21,–,inactive
CC(=O)NC(=O)c1ccccc1O,–,inactive
C=CCCCCCCCCC(=O)OCC,–,inactive
Cc1cc(C)c(N=Nc2c(O)c(S(=O)(=O)O)cc3cc(S(=O)(=O)O)ccc23)cc1C,0.446% [at 8.39 µM],–
CN(C)CCCN(C)CCCN(C)C,–,inactive
CC[C@H]1OC(=O)[C@H](C)[C@@H](O[C@H]2C[C@@](C)(OC)[C@@H](O)[C@H](C)O2)[C@H](C)[C@@H](O[C@@H]2O[C@H](C)C[C@H](N(C)C)[C@H]2O)[C@](C)(OC)C[C@@H](C)C(=O)[C@H](C)[C@@H](O)[C@]1(C)O,–,inactive

SMILES,"activity change, negative = cytotoxicity",outcome
CCCCCCC#CC(=O)OC,–,inactive
CCO[Si](OCC)(OCC)c1ccccc1,–,inactive
COc1ccnc(CS(=O)c2nc3cc(OC(F)F)ccc3[nH]2)c1OC (centres undefined),–,inactive
CN1C(C)(C)CC(O)CC1(C)C,–,inactive
c1coc(CNc2ncnc3nc[nH]c23)c1,–,inactive
CCN[C@H]1C[C@H](C)S(=O)(=O)c2sc(S(N)(=O)=O)cc21,–,inactive
CCOC(=O)c1ccccc1,–,inactive
CC(C#N)(CCC(=O)O)N=NC(C)(C#N)CCC(=O)O (centres undefined),–,inactive
CC(C)[C@H]1CC[C@@H](C)CC1=O,–,inactive
COc1cc(C(=O)OC(COCCC(C)C)CN2CCOCC2)cc(OC)c1OC (centres undefined),–,inactive
O=S(=O)(O)c1cc(O)c(O)c(S(=O)(=O)O)c1,–,inactive
CC1=CCC(O)(C(C)C)CC1 (centres undefined),–,inactive
Cc1ccc(-c2ncc(Cl)cc2-c2ccc(S(C)(=O)=O)cc2)cn1,–,inactive
CCCc1ncc(C[n+]2ccccc2C)c(N)n1,–,inactive
CNCCO,–,inactive
C=COC(=O)C(C)(CC)CCC(C)C (centres undefined),–,inactive
CCCCc1ccc2c(n1)[C@@H](c1ccc(OC)cc1C[C@H](C)C(=O)O)[C@H](C(=O)O)[C@H]2c1ccc2c(c1)OCO2,–,inactive
CCCCN(CCC(=O)OCC)C(C)=O,–,inactive
Cc1ncc([C@@H](CCCCCCc2ccc3c(n2)NCCC3)CC(=O)O)cn1,–,inactive
